The source made the active and inactive calls.
What was measured:
[1] = optical density shifts of acrAB sulA E. coli – strain DRC41, OD650, 48 h, E. coli filamentation inducer project, primary screen (AID 1152); conditions: higher = more signal, called active from +8 up or from −8 down;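 also: E. coli MC1000 strain DRC41 lacking acrAB efflux pump and sulA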
[2] = probe aLefty1 binding on compound microarray – biochemical, small-molecule microarray, 635/667 nm fluorescence, primary screen (AID 1153); conditions: higher = more signal;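 also: score merges spot fluorescence with signal-to-noise ratio from the scanned slide images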
[3] = plasmodial surface anion channel blockers, osmotic lysis – cell-based, P. falciparum Indochina, OD700, 1 h, primary screen (AID 1154); conditions: P. falciparum Indochina infected RBC osmotic lysis, higher = more signal, called active from +8 up or from −8 down
[4] = plasmodial surface anion channel blockers, osmotic lysis – cell-based, P. falciparum Indochina, OD700, 2 h, primary screen (AID 1155);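 also: lysis reports solute entry through the parasite surface anion channel PSAC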; conditions: P. falciparum Indochina infected erythrocytes, higher = more signal, called active from +8 up or from −8 down
[5] = changes in parasitized red cell lysis, either direction – P. falciparum Indochina, OD700, 3 h, PSAC antagonist project, primary screen (AID 1156); conditions: P. falciparum-infected erythrocytes, osmotic lysis, higher = more signal, called active from +8 up or from −8 down
[6] = plasmodial surface anion channel blockers, osmotic lysis – cell-based, P. falciparum Indochina, OD700, 18 h, primary screen (AID 1157); conditions: P. falciparum Indochina infected erythrocytes, osmotic lysis OD700, 18 h; higher = more signal, called active from +8 up or from −8 down
[7] = S6 kinase pathway phospho-S6 level changes – cell-based, A549, cytoblot, luminescence, serum-stimulated, primary screen (AID 1158); conditions: 5 h, higher = more signal;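 also: serum-stimulated A549 lung adenocarcinoma cells; signal is phosphorylated S6 detected by cytoblot immunostaining with HRP secondary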
[8] = target: NADPH oxidase 2 (Homo sapiens) (UniProt P04839); test: compounds shifting NOX2 Amplex Red fluorescence – cell-based, HEK293-NOX2, PMA-stimulated, NOX inhibitor project, primary screen (AID 1159); conditions: 45 min, higher = more signal, called active from +8 up or from −8 down; also: test concentration not given here
Chain of NADPH oxidase 2 (Homo sapiens) (P04839 whole entry, looked up): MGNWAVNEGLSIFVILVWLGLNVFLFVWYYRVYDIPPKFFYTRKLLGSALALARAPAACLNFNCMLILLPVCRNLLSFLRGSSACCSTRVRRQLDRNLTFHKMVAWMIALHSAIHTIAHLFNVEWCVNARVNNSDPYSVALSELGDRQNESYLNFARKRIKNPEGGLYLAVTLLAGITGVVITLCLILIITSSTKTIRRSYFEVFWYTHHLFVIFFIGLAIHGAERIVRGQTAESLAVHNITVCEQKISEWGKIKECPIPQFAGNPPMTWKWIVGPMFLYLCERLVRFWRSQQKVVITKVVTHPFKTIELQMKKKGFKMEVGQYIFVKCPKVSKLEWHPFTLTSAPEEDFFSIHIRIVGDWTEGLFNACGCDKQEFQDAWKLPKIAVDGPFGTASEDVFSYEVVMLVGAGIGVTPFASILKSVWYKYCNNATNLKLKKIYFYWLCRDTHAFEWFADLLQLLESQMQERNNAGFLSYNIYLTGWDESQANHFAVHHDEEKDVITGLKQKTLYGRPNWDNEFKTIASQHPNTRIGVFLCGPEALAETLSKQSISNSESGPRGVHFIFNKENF

[9] = target: NADPH oxidase 4 (Homo sapiens) (UniProt Q9NPH5); test: compounds shifting NOX4 Amplex Red fluorescence – cell-based, HEK293-NOX4, tetracycline-induced, NOX inhibitor project, primary screen (AID 1160); conditions: HEK293-NOX4, Amplex Red H2O2 fluorescence, 45 min; higher = more signal, called active from +8 up or from −8 down
Chain of NADPH oxidase 4 (Homo sapiens) (Q9NPH5 whole entry, looked up): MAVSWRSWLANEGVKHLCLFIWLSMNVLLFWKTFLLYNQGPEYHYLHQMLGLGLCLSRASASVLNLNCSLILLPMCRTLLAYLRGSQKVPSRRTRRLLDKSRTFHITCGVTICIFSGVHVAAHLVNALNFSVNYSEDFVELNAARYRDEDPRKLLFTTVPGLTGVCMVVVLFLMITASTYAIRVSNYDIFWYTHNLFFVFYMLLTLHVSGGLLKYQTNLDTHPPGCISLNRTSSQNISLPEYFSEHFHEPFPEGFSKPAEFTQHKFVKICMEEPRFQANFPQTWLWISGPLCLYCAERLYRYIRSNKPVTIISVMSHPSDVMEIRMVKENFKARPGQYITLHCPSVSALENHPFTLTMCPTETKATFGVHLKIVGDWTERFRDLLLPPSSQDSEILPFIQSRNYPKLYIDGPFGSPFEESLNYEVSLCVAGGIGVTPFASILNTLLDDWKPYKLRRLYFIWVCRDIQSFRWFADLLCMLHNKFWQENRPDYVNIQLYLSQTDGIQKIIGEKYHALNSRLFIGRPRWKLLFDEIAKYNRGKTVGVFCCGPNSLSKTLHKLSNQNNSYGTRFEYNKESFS

[10] = target: NADPH oxidase 5 (Homo sapiens) (UniProt Q96PH1); test: compounds shifting NOX5 Amplex Red fluorescence – cell-based, HEK293-NOX5, NOX inhibitor project, primary screen (AID 1161); conditions: HEK293-NOX5, ionomycin, 45 min, higher = more signal
Chain of NADPH oxidase 5 (Homo sapiens) (Q96PH1 whole entry, looked up): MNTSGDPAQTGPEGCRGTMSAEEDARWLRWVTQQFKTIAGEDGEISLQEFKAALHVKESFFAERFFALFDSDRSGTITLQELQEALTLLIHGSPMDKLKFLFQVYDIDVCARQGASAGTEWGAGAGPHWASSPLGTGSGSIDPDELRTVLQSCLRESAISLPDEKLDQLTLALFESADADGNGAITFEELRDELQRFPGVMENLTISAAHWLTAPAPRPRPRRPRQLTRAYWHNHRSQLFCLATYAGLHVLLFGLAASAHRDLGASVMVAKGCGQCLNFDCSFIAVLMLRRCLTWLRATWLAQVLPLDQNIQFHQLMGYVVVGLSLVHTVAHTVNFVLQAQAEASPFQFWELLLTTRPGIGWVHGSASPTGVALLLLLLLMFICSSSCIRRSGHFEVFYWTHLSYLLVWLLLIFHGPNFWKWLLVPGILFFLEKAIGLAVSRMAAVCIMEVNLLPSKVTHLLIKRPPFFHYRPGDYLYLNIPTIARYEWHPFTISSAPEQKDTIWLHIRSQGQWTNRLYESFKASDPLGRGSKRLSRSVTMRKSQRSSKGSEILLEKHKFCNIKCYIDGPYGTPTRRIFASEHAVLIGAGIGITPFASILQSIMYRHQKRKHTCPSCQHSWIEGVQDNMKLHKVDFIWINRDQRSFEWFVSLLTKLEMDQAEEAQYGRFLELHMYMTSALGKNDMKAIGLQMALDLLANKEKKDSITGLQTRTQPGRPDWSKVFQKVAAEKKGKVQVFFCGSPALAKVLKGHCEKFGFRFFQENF

[11] = compound effects on lung adenocarcinoma cell viability – A549, calcein-AM fluorescence, 48 h, basal, profiling panel (AID 1162); conditions: higher = more signal; also: test concentration not given here
[12] = compound effects on differentiated 3T3-L1 adipocyte viability – cell-based, 3T3-L1 adipocytes, calcein-AM fluorescence, 48 h, basal, profiling panel (AID 1163); conditions: 3T3-L1 adipocytes viability, higher = more signal; also: test concentration not given here
[13] = compound effects on hepatocellular carcinoma cell viability – HepG2, calcein-AM fluorescence, 48 h, basal, profiling panel (AID 1164); conditions: higher = more signal; also: test concentration not given here
[14] = compound effects on multiple myeloma cell viability – MM1S, calcein-AM fluorescence, 48 h, basal, profiling panel (AID 1165); conditions: higher = more signal; also: test concentration not given here
[15] = calcein-AM signal in unstimulated myeloma cells – cell-based, calcein-AM fluorescence, 48 h, PK04 Diversity Set, profiling panel (AID 1166); conditions: RPMI8226 myeloma viability, higher = more signal;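 also: cells grown under basal conditions without added stimulus; test concentration not given here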
[16] = JC-1 mitochondrial signal, unstimulated HepG2 cells – cell-based, JC-1 fluorescence, 24 h, 100 nL compound, profiling panel (AID 1167); conditions: HepG2 mitochondrial potential, higher = more signal; also: test concentration not given here
[17] = JC-1 mitochondrial signal, unstimulated adipocytes – cell-based, JC-1 fluorescence, 3T3-L1 adipocytes, 24 h, 100 nL compound, profiling panel (AID 1168); conditions: JC-1 mitochondrial fluorescence, higher = more signal, called active from +8 up or from −8 down; also: test concentration not given here
[18] = JC-1 mitochondrial signal, unstimulated myeloma cells – cell-based, JC-1 fluorescence, RPMI8226, 24 h, 100 nL compound, profiling panel (AID 1169); conditions: JC-1 mitochondrial potential fluorescence, higher = more signal; also: test concentration not given here
[19] = JC-1 mitochondrial signal, unstimulated MM1S myeloma – cell-based, JC-1 fluorescence, 24 h, 100 nL compound, profiling panel (AID 1170); conditions: MM1S mitochondrial potential, higher = more signal; also: test concentration not given here
[20] = resazurin metabolic signal in A549 cells – cell-based, resazurin fluorescence, 24 h, PK04 Diversity Set, profiling panel (AID 1171); conditions: A549 viability, higher = more signal, called active from +8 up or from −8 down; also: test concentration not given here

SMILES	z-score [1]	composite z-score [2]	z-score [3]	z-score [4]	z-score [5]	z-score [6]	z-score [7]	z-score [8]	z-score [9]	z-score [10]	z-score [11]	z-score [12]	z-score [13]	z-score [14]	z-score [15]	z-score [16]	z-score [17]	z-score [18]	z-score [19]	z-score [20]
COC(=O)[C@@]1(Cc2ccc(F)cc2)[C@H]2c3cc(C(=O)N4CCCC4)n(CCCNc4ncc(C(F)(F)F)cc4Cl)c3C[C@H]2CN1C(=O)c1ccccc1	-2.31 (inactive)	0.4	1.58 (inactive)	0.852 (inactive)	1.01 (inactive)	0.863 (inactive)	-0.626	-0.299 (inactive)	-2.23 (inactive)	-0.307	-0.386	-0.68	0.0224	-1.48	-1.13	1.12	-1.8 (inactive)	-0.501	-1.2	-0.733 (inactive)
O=C1NC(=O)C2C1C=CC(C(O)c1cccs1)N2Nc1ccc(Cl)cc1Cl (stereo not given)	-0.713 (inactive)	-0.012	2.33 (inactive)	1.32 (inactive)	-0.0207 (inactive)	1.34 (inactive)	-0.27	-0.483 (inactive)	-4.81 (inactive)	-1.57	-0.599	-0.191	-0.165	-1.71	-0.884	-2.1	0.0583 (inactive)	0.236	-0.219	-0.523 (inactive)
[N-]=[N+]=Nc1ccccc1[C@H]1OC(c2ccc(OCCCO)cc2)=N[C@@]1(CCS(=O)(=O)c1ccccc1)C(=O)NCC(O)CO (stereo not given in full)	-0.562 (inactive)	0.0919	29.7 (active)	28.2 (active)	1.72 (inactive)	2.09 (inactive)	-0.235	1.09 (inactive)	-0.0647 (inactive)	-1.07	-0.0714	0.638	0.0911	-0.826	0.395	-1.16	-0.22 (inactive)	0.311	-0.0714	0.859 (inactive)
C=CC[C@]1(C(=O)NCCCOC)N=C(c2ccc(OCCCO)cc2)O[C@H]1c1ccccc1CN=[N+]=[N-]	-0.653 (inactive)	0.443	13.6 (active)	1.21 (inactive)	1.37 (inactive)	0.424 (inactive)	-0.102	0.324 (inactive)	0.649 (inactive)	-0.973	0.566	0.243	0.716	-1.86	-0.134	1.76	-0.299 (inactive)	-1.25	-0.142	-0.0227 (inactive)
NCCCCCCNC(=O)[C@@H]1C[C@@H]2C(=O)NCC(=O)N2[C@@H]1c1ccc(O)cc1	0.812 (inactive)	-0.0126	0.846 (inactive)	1.04 (inactive)	4.22 (inactive)	0.497 (inactive)	0.257	-0.302 (inactive)	0.4 (inactive)	0.182	-1.17	0.544	-1.07	0.307	0.0172	-0.479	0.172 (inactive)	-0.796	-0.365	-0.368 (inactive)
CCOC(=O)C[C@H]1[C@H](OC(=O)c2ccc(C(=O)c3ccccc3)cc2)[C@@H](NC(=O)c2ccccc2)c2cc(OCCCO)ccc2N1C(=O)Cc1ccc(OC)cc1	-0.126 (inactive)	-0.185	3.37 (inactive)	0.656 (inactive)	-0.391 (inactive)	0.259 (inactive)	-0.0114	0.924 (inactive)	0.983 (inactive)	1.45	1.21	-0.0981	0.316	-0.797	0.0179	1.95	0.591 (inactive)	-0.696	-0.231	0.261 (inactive)
CCOC(=O)C[C@H]1[C@H](OC(=O)c2ccccc2-c2ccccc2)[C@@H](NC(=O)CC(C)C)c2cc(OCCCO)ccc2N1C(=O)Cc1ccc(OC)cc1	-0.892 (inactive)	-0.0094	2.71 (inactive)	0.317 (inactive)	0.587 (inactive)	0.207 (inactive)	0.633	-0.234 (inactive)	1.21 (inactive)	-0.33	0.412	0.417	0.612	-1.52	-0.884	1.4	0.652 (inactive)	-0.0827	0.32	1.34 (inactive)
CC(C)N1C(=O)[C@@]2(Cc3ccccc31)c1ccccc1C(=O)N(Cc1ccccc1Cl)[C@H]2c1ccc(CO)cc1	0.581 (inactive)	-0.17	-0.0086 (inactive)	-0.513 (inactive)	1.23 (inactive)	-1.78 (inactive)	1.17	0.16 (inactive)	0.946 (inactive)	1.04	1.02	-0.24	-0.921	-1.58	-0.238	0.407	0.111 (inactive)	0.115	-1.76	0.458 (inactive)
CC(C)NC(=O)[C@@]1(C)c2ccccc2C(=O)N(Cc2cc(C(F)(F)F)cc(C(F)(F)F)c2)[C@H]1c1ccc(CO)cc1	-0.204 (inactive)	0.0328	11.8 (active)	1.66 (inactive)	1.35 (inactive)	0.377 (inactive)	0.401	-1.13 (inactive)	0.154 (inactive)	0.685	1.25	-0.562	0.481	-0.137	-0.825	0.718	0.468 (inactive)	-0.382	-0.527	-0.558 (inactive)
COC(=O)[C@@]1(Cc2ccccc2)[C@H]2c3cc(C(=O)N4CCCC4)n(Cc4ccc(S(C)(=O)=O)cc4)c3C[C@H]2CN1C(=O)c1ccccc1	-0.94 (inactive)	0.198	1.98 (inactive)	0.238 (inactive)	0.716 (inactive)	0.742 (inactive)	-0.121	0.613 (inactive)	-1.16 (inactive)	-1.9	-0.235	0.949	-0.838	-1.09	-1.68	2.43	-1.62 (inactive)	0.148	-0.659	0.142 (inactive)
CC(C)NC(=O)[C@@H]1c2ccccc2C(=O)N(C2Cc3ccccc3C2)[C@H]1c1ccc(CO)cc1	0.814 (inactive)	0.11	3.41 (inactive)	0.119 (inactive)	0.121 (inactive)	0.182 (inactive)	0.0063	-0.402 (inactive)	0.0797 (inactive)	-0.994	1.54	-0.27	1.22	0.543	0.982	3.83	0.976 (inactive)	0.459	-0.096	1.81 (inactive)
[N-]=[N+]=NCc1ccccc1[C@@H]1OC(c2ccc(OCCCO)cc2)=N[C@]1(Cc1ccccc1)C(=O)NCC(O)CO (stereo not given in full)	-0.0722 (inactive)	0.484	13.5 (active)	1.15 (inactive)	0.942 (inactive)	0.123 (inactive)	-0.319	-0.847 (inactive)	1.7 (inactive)	-0.0855	0.939	-1.16	0.78	-1.07	-0.596	-0.474	-0.672 (inactive)	-0.596	-0.471	0.424 (inactive)
CC(C)C(CO)N1C(=O)[C@@H]2C3C(=O)OCCC/C=C\[C@H]3OC23C=CCN(CCN2CCOCC2)C(=O)[C@@H]13 (stereo not given in full)	-0.385 (inactive)	-0.07	0.81 (inactive)	0.179 (inactive)	0.148 (inactive)	0.16 (inactive)	-0.158	1 (inactive)	0.401 (inactive)	1.4	1.12	-0.453	-0.66	0.171	-0.378	-0.936	-0.173 (inactive)	-0.759	-0.359	-0.702 (inactive)
C=C(C)[C@@H]1CC=C(C(O)C2C=CC3C(=O)N(c4ccccc4)C(=O)C3N2Nc2ccccc2)CC1 (stereo not given in full)	-0.59 (inactive)	1.33	8.1 (active)	2.94 (inactive)	1.09 (inactive)	1.73 (inactive)	-0.798	-0.653 (inactive)	-3.06 (inactive)	-2.48	1.62	-0.63	1.16	-0.646	-1.05	-1.95	-0.27 (inactive)	-0.45	-0.31	0.296 (inactive)
CO[C@H]1O[C@H](CO)[C@@H](OC(=O)Nc2ccc(Oc3ccccc3)cc2)[C@H](OC(=O)Nc2ccc3c(c2)OCO3)[C@H]1OC(=O)Nc1ccc2c(c1)OCO2	0.97 (inactive)	0.523	7.24 (inactive)	0.996 (inactive)	0.902 (inactive)	0.397 (inactive)	1.2	0.706 (inactive)	-1.65 (inactive)	-0.714	-0.331	0.377	0.106	-0.789	-0.594	-0.185	2.17 (inactive)	-0.583	0.818	0.104 (inactive)
COc1cc(NN2C(C(O)c3ccco3)C=CC3C(=O)N(c4ccccc4)C(=O)C32)cc(OC)c1OC (stereo not given)	-1.37 (inactive)	-0.441	0.886 (inactive)	-1.47 (inactive)	1.06 (inactive)	-1.28 (inactive)	1.29	-3.15 (inactive)	-4.23 (inactive)	-5.73	-0.5	0.117	-0.337	0.0511	-0.307	-0.955	-0.967 (inactive)	0.187	-1.31	-1.54 (inactive)
COC(=O)[C@@]1(Cc2ccc(OC)cc2)[C@H]2c3cc(C(=O)N4CCCC4)n(Cc4ccc(O)c(OC)c4)c3C[C@H]2CN1C(=O)c1ccccc1	-0.703 (inactive)	0.622	5.08 (inactive)	0.722 (inactive)	1.04 (inactive)	0.739 (inactive)	0.299	-2.31 (inactive)	-4.7 (inactive)	-4.33	-0.226	0.174	0.321	0.11	-0.243	2.27	-0.183 (inactive)	-0.221	-0.933	-1.47 (inactive)
CCCCC(CC)C(O)C1C=CC2C(=O)N(Cc3ccccc3)C(=O)C2N1n1cnnc1 (stereo not given)	-1.5 (inactive)	0.0903	0.218 (inactive)	0.0653 (inactive)	0.604 (inactive)	0.411 (inactive)	-0.908	-0.132 (inactive)	-0.476 (inactive)	-0.99	-0.682	-0.498	-0.391	-0.165	-0.208	-0.522	-1.48 (inactive)	0.447	0.533	-0.56 (inactive)
